Inconclusive results are not listed.
assay: Confirmation Concentration-Response Assay for Agonists of the Thyroid Stimulating Hormone Receptor; settings: HEK293 TSHR-CNG cells, membrane potential dye, cAMP; measured here: parental HEK293 counter-screen max; further: reference of the scale not given here
How it was run: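 HEK 293 cells stably expressing TSHR and a modified CNG channel as cAMP biosensor; parental CNG-only cells as counterscreen. Cells loaded with membrane potential dye containing 100 uM RO 20-1724 for 60 min, compound added 30 min, fluorescence read at 590 nm.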

Structure (SMILES)	max response
Cc1ccccc1-n1nc(C)c2cc(C(=O)N3CCN(S(=O)(=O)c4ccc(F)cc4)CC3)sc21	-1.22%
O=C(CN(Cc1ccc(F)cc1)S(=O)(=O)c1ccccc1)N1CCCCC1	-6.59%
CCOc1ccc(N(CC(=O)NC(C)(C)C)S(=O)(=O)c2c(C)noc2C)cc1	6.91%
COc1cccc(C2CC(c3ccccc3OC)n3nc(N)nc3N2)c1 (stereo not drawn)	6.01%
Cc1ccc(S(=O)(=O)N2CCC(C(=O)NCCCN3CCCCCC3)CC2)cc1	-4.36%
Cc1ccc(-n2nc(-c3ccc(N)cc3)cc2N)cc1	-8.96%
Cn1c(=O)[nH]c(=O)c2c1nc(N1CCCCCC1)n2CCCSc1nc2ccccc2o1	12.7%
Cc1cc(C)nc(N(C#N)CC(=O)N2CCC(C(N)=O)CC2)n1	-13.4%
O=c1c2ccccc2ncn1-c1ccc2c(c1)OCCO2	6.03%
O=C(C1COc2ccccc2O1)N1CCCC1 (stereo not drawn)	-1.94%
Cc1ccc2nc(SCC(=O)O)nc(C)c2c1	13%
COc1ccc(-c2ccc(-c3noc(C)n3)c(OC)n2)cc1	8.55%
Cc1onc(-c2ccccc2)c1C(=O)N1CCCSC1=Nc1ccccc1	18.9%
CC(c1ccco1)N(C(=O)c1ccc(Cl)s1)c1ccccn1 (stereo not drawn)	8.8%
Cc1oc(-c2cccc(Cl)c2)nc1CN1CCCC(C(=O)NC(C)c2ccc3c(c2)OCCO3)C1 (stereo not drawn)	8.77%
COc1ccc(C(=O)N(Cc2ccco2)Cc2cccs2)c(O)c1	-7.34%
CC1(C)c2ccccc2N2CC(=O)NC21/C=C/c1ccco1 (stereo not drawn)	9.74%
Oc1ccccc1-c1cc(C(F)(F)C(F)F)nc(-c2ccccc2)n1	3.44%

Source: PubChem BioAssay AID939 (National Center for Advancing Translational Sciences (NCATS), 2007)
